# Bioassay records from PubChem.
# A selection: hits, their analogues and other compounds. The true share with any hit is near 6%.
# D1 PAM – enhances dopamine response at the human D1 receptor. P21728. HEK293 TREx D1 cells, calcium flux, dopamine EC20 potentiation. AID 504651. potentiation, % at 10 µM. 360,000 compounds, 0.036% hits; in the data active = potentiation above about 30%; also: 0% is about no effect
# D1 agonist – activates the human D1 dopamine receptor. 360,000 compounds, 1% hits. AID 504660. HEK293 T-REx D1 cells, calcium flux, agonist mode. activation, % at 2 µM. P21728; in the data active = activation above about 30%; also: 0% is about no effect
#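 Agonism was scored from calcium flux recorded over 180 s (1 read/s) after pintool compound addition, following a 10-cycle baseline. Cells were inducible force-coupled HEK293 TREx D1, plated overnight at 30 C and loaded with no-wash calcium dye.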
# D3 antag – D3 dopamine receptor (human) antagonism; P35462; D3R cells, DiscoveRx beta-arrestin luminescence, antagonist mode; stronger effect = lower value; max response, negative = inhibition, %; 360,000 compounds, 2.5% hits; AID 652054; in the data active = max response below about -50%; inconclusive = no clear call, values can overlap the other calls; also: % is scaled to controls: 0 for no effect and ±100 for the full control effect
# Target sequence (P35462 whole entry, looked up): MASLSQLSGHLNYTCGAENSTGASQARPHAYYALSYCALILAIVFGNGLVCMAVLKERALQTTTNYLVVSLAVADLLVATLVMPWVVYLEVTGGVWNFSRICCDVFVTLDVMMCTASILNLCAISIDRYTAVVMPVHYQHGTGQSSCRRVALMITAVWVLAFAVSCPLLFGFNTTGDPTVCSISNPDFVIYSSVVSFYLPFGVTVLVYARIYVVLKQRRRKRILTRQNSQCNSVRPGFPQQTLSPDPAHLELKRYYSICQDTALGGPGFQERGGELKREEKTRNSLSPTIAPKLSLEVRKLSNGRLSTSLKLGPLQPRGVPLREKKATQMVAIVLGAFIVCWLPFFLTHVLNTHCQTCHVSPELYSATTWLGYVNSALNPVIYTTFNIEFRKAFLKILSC
#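 Cells expressing the human receptor were seeded at 1500 cells/well, incubated overnight at 37 degrees C in 5% CO2, then exposed to library compounds with dopamine controls for 90 minutes at 37 degrees C before luminescent detection.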
# D1 antag – antagonists of human D1 dopamine receptor | 360,000 compounds, 3.2% hits | AID 504652 | HEK293 TREx D1 cells, calcium flux, dopamine EC80; stronger effect = lower value | activity change, negative = inhibition, % at 10 µM; in the data active = activity change below about -30%; also: % is scaled to controls: 0 for no effect and ±100 for the full control effect
#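 Kinetic fluorescence of a calcium dye serves as the read-out. D1-expressing Hek293 Trex cells, induced overnight at 30 C, are exposed to compound for 180 s before an EC80 dopamine addition, then read 180 s further.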
# D3 ag – agonists of human D3 dopamine receptor; P35462; D3R DiscoveRx beta-arrestin cells, luminescence, 90 min; max activation, %; 410,000 compounds, 0.58% hits; AID 652048; in the data active = max activation above about 30%; also: 0% is about no effect
#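 Cells at 1500/well, incubated overnight, then treated with pinned compounds (dopamine as control) for 90 min at 37 degrees C. DiscoveRx reagent added for 30 - 60 minutes at room temperature; luminescence read.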
# * marks the source's active call; other numbers are inactive results; ? = inconclusive; nt = no result shown.
SMILES,D1 PAM,D1 agonist,D3 antag,D1 antag,D3 ag
CC1(C)OC(C)(C)/C(=C\c2ccc(OCC(N)=O)cc2)C1=O,0.7,3.8,6.0,-65.7*,5.1
Cc1cc(C)cc(NC(=O)Cc2noc3ccccc23)c1,-1.6,-1.3,nt,-62.8*,-23.6
CC1CCN(C(=O)c2cc(S(=O)(=O)N3CCCCC3)c[nH]2)CC1,-8.9,1.9,0.1,-33.3*,1.7
COc1cc(CN2CCN(S(=O)(=O)c3ccccc3)CC2)cc(OC)c1OC,-1.6,1.5,19.1,1.1,7.4
CC1CN(C(=O)c2ccc(NS(=O)(=O)c3ccc(C(C)(C)C)cc3)cc2)CC(C)O1 (stereo unspecified),-3.6,34.6*,3.9,-3.8,4.9
CC1(C)C[C@H]2C3=CCC4[C@@]5(C)CC[C@H](O[C@@H]6O[C@H](C(=O)O)[C@@H](O)[C@H](O)[C@H]6O)[C@@](C)(CO)C5CC[C@@]4(C)[C@]3(C)C[C@H](O)[C@@]2(CO)[C@@H](O)[C@@H]1O (stereo partly specified),nt,nt,13.8,nt,-2.9
CC(=O)c1ccc(N2C(=O)N(CC(=O)c3ccc(F)cc3)c3ccccc3S2(=O)=O)cc1,-4.7,7.8,nt,-11.7,-9.7
CCc1ccc2nc(SCC(=O)N(CC)CC)c(C#N)cc2c1,-8.2,1.0,12.1,-45.6*,-1.7
COc1ccccc1N1CCN(CC(O)COc2ccc(C)c(C)c2)CC1 (stereo unspecified),-0.9,9.1,-101.0*,-22.0,-21.2
O=S(=O)(c1ccc(Cl)cc1)N1CCN(S(=O)(=O)c2ccc3c(c2)OCCO3)CC1,7.9,2.3,nt,19.8,nt
O=C(CCn1c(=O)[nH]c2ccccc2c1=O)N1CCN(c2ccc(Cl)cc2)CC1,-4.0,6.1,-17.0,-31.5*,0.9
Cc1ccc(C(=O)Nc2ccc(C)c(S(=O)(=O)N3CCOCC3)c2)c(C)c1,-12.2,6.4,4.4,-41.6*,-2.8
S=C(NCc1ccc(Cl)cc1Cl)Nc1ccccc1,-6.8,26.4,3.1,-31.1*,13.3
Cc1ccc(CNC(=O)c2cc(=O)c3ccc(C)cc3o2)cc1,-1.9,4.8,1.1,-2.0,15.8
Cc1cccc(N2CCN(Cc3ccoc3)CC2)c1C,-8.5,0.6,-87.5*,3.3,-31.6
COc1ccc(NC(=O)c2sc(=O)n(Cc3ccc(F)c(Cl)c3)c2C)cc1OC,nt,nt,-5.2,nt,-1.2
Cc1cc(OCC(=O)OCC(=O)c2ccc[nH]2)ccc1Cl,-3.5,10.2,2.2,-34.3*,-2.4
CC(=O)CCc1ccc(OCC(O)CNCCOc2ccc(C)cc2)cc1 (stereo unspecified),7.4,14.3,-25.4,2.7,50.7*
CC1(c2nnc(-c3ccccc3)o2)CC(c2ccc(Cl)cc2)=NO1 (stereo unspecified),-5.7,2.3,46.2,-14.8,43.4*
CCn1c(C(=O)Nc2c(C)cccc2C)cc2sc(Cl)cc21,-9.1,1.3,nt,-42.2*,-5.2
CC(=O)c1cccc(NC(=O)c2ccc(OC3CSC3)cc2)c1,-3.0,5.8,-0.3,-14.8,5.2
O=C(c1ccc(Cl)c(S(=O)(=O)N2CCCCC2)c1)N1CCN(Cc2ccccc2)CC1,-1.3,5.5,3.8,1.7,-4.5
COc1ccc(OCCN2CCC(C(=O)NC(c3ccc(Cl)cc3)c3cccnc3)CC2)cc1 (stereo unspecified),nt,nt,20.4,nt,-14.9
CCN(CC(=O)NC1CCS(=O)(=O)C1)c1ccc([N+](=O)[O-])cc1C#N (stereo unspecified),-3.5,1.7,-19.9,-30.6*,-3.2
CC(=O)c1cccc(Nc2ncnc3c2cnn3-c2cccc(Cl)c2)c1,-0.7,1.3,nt,9.9,6.2
SMILES,D1 PAM,D1 agonist,D3 antag,D1 antag,D3 ag
CN(C)c1ccc(Nc2ncnc3c2c(-c2ccccc2)cn3-c2cccc(Cl)c2)cc1,-0.3,-3.8,nt,-4.0,8.1
Cc1cc(C)c2c(n1)SCCN2C(=O)Nc1ccc(C(=O)Nc2cc(Cl)ccc2C)cc1,-2.4,4.3,nt,-32.7*,-6.4
O=C(Nc1ccccc1Oc1cccnc1)C1CCCN(C/C=C/c2ccccc2)C1 (stereo unspecified),-6.4,1.1,-60.5*,-10.4,-41.3
CN1CCN(c2ccc(-c3cc(NC=O)c4ncc(-c5ccccc5)n4c3)cc2)CC1,nt,nt,-54.0*,nt,-14.4
CC(C)c1ccc(CN2CCN(C(=O)CSc3nnnn3C3CC3)CC2)cc1,-2.3,4.7,0.7,-35.6*,-5.7
COc1ccc(CCNC(=O)c2cc(Sc3cccc(Cl)c3)nc3ccccc23)cc1OC,-3.4,3.0,nt,-17.9,18.1
O=C(NCc1cn(-c2ccccc2)nc1-c1ccccc1)c1cccc([N+](=O)[O-])c1,-9.7,2.2,-10.5,-32.6*,-1.7
CN(C)CCCC(C)(O)C(Cc1ccccc1)c1ccccc1 (stereo unspecified),-7.0,6.3,-57.6*,19.7,-17.7
O=C(CNC(=O)c1ccccc1)N[C@@H](C(=O)Nc1cc(C(F)(F)F)ccc1Cl)c1ccccc1,7.8,2.6,nt,-19.7,nt
COc1ccc(N(Cc2cccs2)C(=O)c2ccccc2C)cc1,1.2,4.3,nt,-36.5*,-21.7
CCOC(=O)c1cccc(NC(=O)c2ccc(-n3cnnn3)cc2)c1,nt,nt,-2.6,nt,74.3*
N#CC(CCc1ccccc1[N+](=O)[O-])(CCc1ccccc1[N+](=O)[O-])C(N)=O,nt,nt,2.7,nt,-1.5
Cc1cccc(/C=N/N(CCO)C2=NS(=O)(=O)c3ccccc32)c1,-5.7,2.3,21.2,-33.9*,-7.7
c1ccc(-c2cc(-c3nn4c(-c5ccco5)nnc4s3)c3ccccc3n2)cc1,-6.1,3.6,-24.4,26.1,22.4
Nc1c(C(=O)c2ccc(F)cc2)sc(Nc2ccccc2F)c1S(=O)(=O)c1ccc(Br)cc1,-2.7,82.8*,nt,-25.9,-10.1
COc1ccc([C@H]2CC(=O)C=C(c3ccc(C)cc3)C2)cc1OC,4.7,9.7,22.0,13.9,1.5
CC1=C(C(=O)N2CCOCC2)C(c2ccc(Br)cc2)NC(=S)N1c1ccccc1 (stereo unspecified),-4.8,1.0,-11.0,-41.7*,8.3
Cc1ccc(C(=O)Nc2ccc(Br)cc2)cc1S(=O)(=O)Nc1ccccn1,-8.3,4.4,-21.5,-9.3,-12.9
CC(=O)N[C@@H](Cc1ccc(O)cc1)C(=O)O,nt,nt,nt,nt,1.5
CCC(C)NCCOc1ccccc1C (stereo unspecified),-3.0,2.3,-67.5*,-16.6,-33.8
Cc1ccc(-n2c(C)nnc2SCC(=O)NNC(=O)c2ccco2)cc1,-0.6,2.6,-10.6,2.9,-4.1
CCOC(=O)C1=c2s/c(=C\c3ccncc3)c(=O)n2C(N)=C(C(=O)OC)C1c1ccncc1 (stereo unspecified),1.4,1.9,9.5,3.2,2.5
COc1ccc(-c2ccc3c(N)c(C(=O)Nc4cc(F)ccc4C)sc3n2)cc1,-3.6,6.8,nt,3.7,-10.6
CCOC(=O)CCCCC(=O)c1[nH]c(=O)[nH]c1CSc1nnc2c3cc(Br)ccc3n(C)c2n1,-1.4,2.9,nt,-33.3*,nt
Cc1ccc(CN2CCN(CC(C)C)C(CCO)C2)s1 (stereo unspecified),0.5,3.3,7.9,-2.7,-4.0
CC(C)(C)c1ccc(C(=O)Nc2cccc(S(=O)(=O)NC3=NCCC3)c2)cc1,-8.3,1.7,33.2,-26.4,7.4
